Results taken from PubChem BioAssay (Tox21).
Inconclusive results are not listed. Calls of active or inactive are those of the source. Unless noted, calls come from the whole dose curve.

Assays:
[1] = qHTS assay to identify small molecule agonists of the vitamin D receptor (VDR) signaling pathway - cell viability counter screen (AID 743224; active = well fitted curve in the direction sought with a large enough effect in the repeat runs; an effect the other way counts as inactive or inconclusive; note: series mostly up to about 63 µM; nearly all actives have a fitted effect of over 50% in size)
Procedure, shortened: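 In parallel with the bla FRET readout, cytotoxicity toward VDR-bla cells after 16 h compound exposure was assessed by CellTiter-Glo, with luminescence recorded after a 30 min room-temperature incubation.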

[2] = qHTS assay to identify small molecule antagonists of the vitamin D receptor (VDR) signaling pathway - cell viability counter screen (AID 743225; active = well fitted curve in the direction sought with a large enough effect in the repeat runs; an effect the other way counts as inactive or inconclusive; note: nearly all actives have a fitted effect of over 50% in size)
Procedure, shortened: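 Same-well multiplex: following 16 h treatment of HEK 293T cells carrying a UAS-driven beta-lactamase reporter with compound and agonist (3 nM final), and a 2 h FRET substrate step, CellTiter-Glo was added and luminescence read after 30 min.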

[3] = qHTS assay to identify small molecule agonists of the NFkB signaling pathway (AID 1159509; active = well fitted curve in the direction sought with a large enough effect in the signal ratio in the repeat runs, not every such curve was filed as active; the % refers to the signal ratio; note: series mostly up to about 61 µM)
Procedure, shortened: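 Readout: FRET fluorescence, 405 nm excitation, 460/530 nm emission; beta-lactamase expression disrupts FRET. Cells: ME-180 stably carrying NF-kB-driven bla reporter. Compound exposure 5 hr, 37 C, 5% CO2.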

[4] = qHTS assay to identify small molecule agonists of the NFkB signaling pathway - cell viability counter screen (AID 1159515); note: series mostly up to about 61 µM; nearly all actives have a fitted effect of over 55% in size
Procedure, shortened: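 Plate 2,000 NFkB-bla ME-180 cells/well; incubate overnight. Add compounds, 5 hr at 37 C. Add FRET substrate, 1.5 hr RT. Add CellTiter-Glo, 30 min RT; read luminescence.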

[5] = qHTS assay to identify small molecule agonists of the endoplasmic reticulum stress response signaling pathway (AID 1159516; active = well fitted activation curve with a large enough effect in the signal ratio in the repeat runs, not every such curve was filed as active; the % refers to the signal ratio)
Procedure, shortened: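 Beta-lactamase expression from the ER stress response element in HeLa reporter cells is quantified with the LiveBLAzer B/G FRET substrate, read at 405 nm excitation after 2 hr at room temperature, following 5 hr compound treatment at 37 C.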

[6] = qHTS assay to identify small molecule agonists of the endoplasmic reticulum stress response signaling pathway - cell viability counter screen (AID 1159517); note: series mostly up to about 61 µM; nearly all actives have a fitted effect of over 50% in size
Procedure, shortened: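 Steps: seed 1,500 ESRE-bla HeLa cells per well; incubate overnight at 37 C, 5% CO2; add compounds in DMSO for 5 hr; run FRET substrate 2 hr RT; add CellTiter-Glo, wait 30 min, read luminescence.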

[7] = qHTS assay to identify small molecule antagonists of the retinoid-related orphan receptor gamma (ROR-gamma) signaling pathway - cell viability counter screen (AID 1159520; active = well fitted curve in the direction sought with a large enough effect in the repeat runs; an effect the other way counts as inactive or inconclusive; note: nearly all actives have a fitted effect of over 50% in size)
Procedure, shortened: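 Tet-on ROR gamma CHO cells were given compounds for 2 hr, then doxycycline hyclate at 1 uM final, and incubated 16 hr at 37 C. Viability was measured as ATP content by CellTiter-Glo luminescence.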

[8] = qHTS assay to identify small molecule agonists of the AP-1 signaling pathway - cell viability counter screen (AID 1159525); note: nearly all actives have a fitted effect of over 55% in size
Procedure, shortened: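 Same-well cytotoxicity counter screen of the Tox21 10K library in ME-180 cells. The readout is ATP-dependent luminescence after 5 h compound treatment. Data are normalised to DMSO and tetra n-octyl ammonium bromide controls.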

[9] = qHTS assay to identify small molecule agonists of the AP-1 signaling pathway (AID 1159526)
[10] = biological target: Nuclear receptor ROR-gamma (Homo sapiens) (UniProt P51449); test: qHTS assay to identify small molecule antagonists of the retinoid-related orphan receptor gamma (ROR-gamma) signaling pathway (AID 1159521; active = well fitted curve in the direction sought with a large enough effect in the repeat runs; an effect the other way counts as inactive or inconclusive)
Procedure, shortened: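 Inducible-expression reporter assay: doxycycline (1 uM final) switched on RORγ in CHO cells bearing a ROR response element-luciferase construct, with test compounds present from 2 h beforehand. Decreased luminescence after 16 h defined antagonist activity.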

Measured: Potency

C/C=C/CC#N
not listed: [10]
inactive: all other assays above

CC(C)(N)Cc1ccc(Cl)cc1
not listed: [10]
inactive: all other assays above

COc1ccccc1OC
not listed: [10]
inactive: all other assays above

CC[C@@H](CO)NC(=O)[C@@H]1C=C2c3cccc4[nH]cc(c34)C[C@H]2N(C)C1
not listed: [10]
inactive: all other assays above

CCC(CC)(CNC(=O)CCCO)c1cccc(OC)c1
not listed: [10]
inactive: all other assays above

BrCCc1ccccc1
not listed: [10]
inactive: all other assays above

CC(C)(N)Cc1ccccc1Cl
not listed: [10]
inactive: all other assays above

COP(=O)(OC)O/C(C)=C/C(=O)N(C)C
not listed: [2] | [6]
inactive: all other assays above

CC(Cc1ccccc1)NCCn1cnc2c1c(=O)n(C)c(=O)n2C (configuration not stated)
not listed: [10]
inactive: all other assays above

CCOc1cc(OP(=S)(OC)OC)nc(CC)n1
not listed: [10]
inactive: all other assays above

CCOC(=O)CC(SP(=S)(OC)OC)C(=O)OCC (configuration not stated)
not listed: [2] | [6]
inactive: all other assays above
